Rows were chosen to be rich in hits. Some 1.6% of all compounds tested hit in one or more screens of this group.
KCNQ2 enhance – potentiators of rat KCNQ2 potassium channel | O88943 | CHO-K1 KCNQ2, FluxOR thallium flux fluorescence; stronger effect = higher value | B-score at 10 µM | 310,000 tested, 0.54% active;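 active = fluorescence ratio B-score at least 3 SD of library B-scores, with initial fluorescence B-score within 3 of them, cut at about 5.3 in these data; same plate scores as AID 2156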;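 note: B-score of peak minus minimum over baseline fluorescence ratio after K+ and Tl+ stimulus; positive B-score means potentiation of KCNQ2 with more thallium influx and brighter signal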
KCNQ2 inh – inhibitors of rat KCNQ2 potassium channel | CHO-K1 KCNQ2, FluxOR thallium flux, 20 min; stronger effect = lower value | B-score at 10 µM | 310,000 tested, 1.1% active | AID 2156;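 active = fluorescence ratio B-score at most minus 3 library SDs, with starting brightness B-score within 2 library SDs, cut at about -5.5 in these data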
Kir21 confirm – confirmation of mouse Kir2.1 potassium channel inhibitors; shares compounds with KCNQ2 enhance; Kir2.1-expressing cells, FluxOR thallium flux fluorescence; stronger effect = lower value; Tl flux remaining, % of negative control (stronger effect = lower value), % at 10 µM; 2,300 tested, 41% active; AID 2032;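 active = Primary-screen hit whose thallium flux fell at least 3 control SD below untreated wells in both duplicates, with normal baseline fluorescence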
HEK293 Tl flux – alters thallium flux in parental HEK293 cells, Kir2.1 counter-screen; shares compounds with KCNQ2 enhance; FluxOR thallium flux fluorescence; 0% = unstimulated blank wells; FluxOR signal as % of negative control (100 = no effect), % at 10 µM; 2,300 tested, 19% active; AID 2105;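 active = dye signal at least 3 control SD above or below untreated wells in both duplicates, raw fluorescence within 3, either direction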;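 note: percent is based on the flux ratio of peak minus minimum fluorescence over baseline F0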
CHO-K1 ctr – counter-screen for KCNQ2 potentiators: effect in parental CHO-K1 cells | shares compounds with KCNQ2 enhance | FluxOR thallium flux fluorescence; zero = vehicle mean+3SD, 100% = vehicle-minus-blank window | activity increase over 3SD of controls, % at 10 µM | 1,200 tested, 43% active | AID 2282;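 active = signal rise of at least 3 SD above the untreated control mean, in both duplicate wells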;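 note: counter screen of KCNQ2 potentiator hits so any rise reflects channel-independent effects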
KCNQ1 sel pot – tests whether KCNQ2 potentiators also act on human KCNQ1 | shares compounds with KCNQ2 enhance | CHO KCNQ1 stable, FluxOR thallium flux fluorescence; beyond 3SD, as % of vehicle-control signal | activation over 3SD threshold, % at 10 µM | 1,200 tested, 28% active | AID 2283;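 active = fluorescence ratio rise of at least 3 SD of vehicle wells above their mean, in both replicate wells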
Target sequence (P51787 whole entry, looked up): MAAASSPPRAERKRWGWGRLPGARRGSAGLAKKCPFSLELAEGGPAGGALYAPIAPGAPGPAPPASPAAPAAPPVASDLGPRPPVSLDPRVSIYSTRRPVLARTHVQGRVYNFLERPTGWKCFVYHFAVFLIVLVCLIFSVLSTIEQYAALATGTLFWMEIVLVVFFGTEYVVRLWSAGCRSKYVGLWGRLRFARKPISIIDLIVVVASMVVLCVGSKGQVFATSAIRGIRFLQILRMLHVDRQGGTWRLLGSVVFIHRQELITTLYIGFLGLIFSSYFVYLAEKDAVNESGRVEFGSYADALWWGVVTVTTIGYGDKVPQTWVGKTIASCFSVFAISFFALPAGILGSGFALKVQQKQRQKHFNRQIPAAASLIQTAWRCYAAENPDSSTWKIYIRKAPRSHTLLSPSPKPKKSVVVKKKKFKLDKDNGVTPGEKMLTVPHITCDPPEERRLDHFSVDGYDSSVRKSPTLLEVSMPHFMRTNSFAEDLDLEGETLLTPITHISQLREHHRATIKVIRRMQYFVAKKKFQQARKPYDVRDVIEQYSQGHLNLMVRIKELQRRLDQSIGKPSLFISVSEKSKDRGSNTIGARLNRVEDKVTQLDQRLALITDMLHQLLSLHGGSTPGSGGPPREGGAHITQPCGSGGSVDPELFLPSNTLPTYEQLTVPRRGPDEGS
KCNQ2 pot confirm – confirmation of rat KCNQ2 potassium channel potentiators; shares compounds with KCNQ2 enhance; CHO-KCNQ2 cells, FluxOR thallium flux fluorescence; potentiation, less the hit threshold, % at 10 µM; 1,200 tested, 68% active; AID 2287;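 active = fluorescence ratio rising 3 SD or more over the vehicle control mean in both replicates, plus primary screen hit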;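 note: peak minus minimum thallium fluorescence divided by baseline after K/Tl stimulus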
Kir2-1 sel – mouse Kir2.1 off-target activity of KCNQ2 potentiators; shares compounds with KCNQ2 enhance; HEK293 Kir2.1, FluxOR thallium flux fluorescence; activity over 3SD threshold, % at 10 µM; 1,200 tested, 2% active;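 active = fluorescence ratio rise of at least 3 SD above the vehicle-control mean, seen in both replicates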
KCNQ2 W236L pot – rat KCNQ2 W236L mutant potentiation by KCNQ2 potentiators; 940 tested, 10% active; shares compounds with KCNQ2 enhance; CHO KCNQ2-W236L, automated patch clamp current; current increase over 3SD of negative controls (%), stronger effect = higher value, % at 25 µM; AID 2558;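 active = current increase at least 3 SD of the untreated controls above them in both duplicate recordings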
A number is an active result; i = inactive; nt = not tested or not shown.

SMILES	KCNQ2 enhance	KCNQ2 inh	Kir21 confirm	HEK293 Tl flux	CHO-K1 ctr	KCNQ1 sel pot	KCNQ2 pot confirm	Kir2-1 sel	others
CN(CC(=O)Nc1ccccc1C(F)(F)F)C(=O)CN1C(=O)C2CCCCC2C1=O (centres undefined)	nt	i	nt	nt	nt	nt	nt	nt
O=C(CSc1nnc(-c2cccnc2)n1Cc1ccco1)c1ccc(Br)cc1	nt	i	67.5%	72.5%	nt	nt	nt	nt
CCCCNc1nc2c(c(=O)n(Cc3ccccc3)c(=O)n2C)n1C	nt	i	nt	nt	nt	nt	nt	nt
O=C(COc1ccc2ccccc2c1)NNC(=O)C(=O)Nc1ccccc1	12.5	i	i	i	i	i	i	i	KCNQ2 W236L pot=i
CCN(CC)CCOC(=O)CCc1cccc2ccccc12	i	i	nt	nt	nt	nt	nt	nt
CCOc1cc(C=O)ccc1OCCSc1ccc(Cl)cc1	nt	i	nt	nt	nt	nt	nt	nt
COC(=O)C1(O)CC(CC(C)C)=NN1C(=O)c1ccccc1 (centres undefined)	8.8	i	i	i	8.6	i	23	i	KCNQ2 W236L pot=i
CCN1CCN(S(=O)(=O)c2cc3c(cc2Cl)NC(=O)CO3)CC1	i	i	nt	nt	nt	nt	nt	nt
O=C(Cn1ncc2c3ccccc3n(Cc3ccccc3F)c2c1=O)N1CCN(c2ccccn2)CC1	11.3	i	i	i	37.9	i	24.1	i	KCNQ2 W236L pot=i
CCOC(=O)COc1ccc2ccccc2c1/C=C/[N+](=O)[O-]	nt	i	nt	nt	nt	nt	nt	nt
CCCCSCCCNC(=O)Nc1cccc(OC)c1	8.6	i	i	i	i	i	15	i	KCNQ2 W236L pot=i
COc1cc(NC(=O)C(c2ccccc2)c2ccccc2)c(C(=O)O)cc1OC	i	i	nt	nt	nt	nt	nt	nt
O=C(NC1CCN(Cc2ccccc2)CC1)c1cccc(OC(F)F)c1	i	i	nt	nt	nt	nt	nt	nt
CCC(C)c1ccc(NC(=O)Nc2cnccn2)cc1 (centres undefined)	nt	i	nt	nt	nt	nt	nt	nt
O=c1c(-c2ccc(Cl)cc2)[n+]([O-])c2ccccc2n1O	6.29	i	i	220.5%	i	i	i	i	KCNQ2 W236L pot=i
O=C1c2ccccc2NC(c2ccc(Br)s2)N1O (centres undefined)	7.79	i	i	287.5%	1.4	26.9	21.7	i	KCNQ2 W236L pot=i
CC(C)(C)c1ccccc1OCC(=O)Nc1ccccc1C(=O)NCc1cccnc1	i	i	77.0%	i	nt	nt	nt	nt
CC(=O)CN1Cc2ccccc2/C1=N\C(=O)Nc1ccccc1	i	i	nt	nt	nt	nt	nt	nt
COc1cccc(NC2=C(Cl)C(=O)OC2OC(=O)c2ccco2)c1 (centres undefined)	nt	i	nt	nt	nt	nt	nt	nt
CCN1CCSc2ccc(C(=O)NCc3ccccc3C)cc21	nt	i	nt	nt	nt	nt	nt	nt
COC(=O)CSc1nc2c(c(-c3ccc(O)cc3)c1C#N)CCCC2	nt	i	nt	nt	nt	nt	nt	nt
Cc1nc(Cl)c(N=Cc2cccc([N+](=O)[O-])c2)c(Cl)n1	nt	i	nt	nt	nt	nt	nt	nt
S=c1[nH]c2cc(Cl)ccc2s1	18.2	i	i	552.5%	10.3	i	54.0	2.3	KCNQ2 W236L pot=i
COc1ccc(CNC(=O)CN2C(=O)C(c3ccccc3)Oc3cccnc32)cc1 (centres undefined)	i	i	nt	nt	nt	nt	nt	nt
CN(Cc1ccccc1)CC(O)COc1ccc(CNCc2ccc(Cl)s2)cc1 (centres undefined)	nt	i	24%	i	nt	nt	nt	nt
SMILES	KCNQ2 enhance	KCNQ2 inh	Kir21 confirm	HEK293 Tl flux	CHO-K1 ctr	KCNQ1 sel pot	KCNQ2 pot confirm	Kir2-1 sel	others
O=C(CSc1nnc(CNC(=O)c2ccco2)o1)Nc1cccc(F)c1	i	i	nt	nt	nt	nt	nt	nt
O=C(CSc1nccc(-c2cccs2)n1)Nc1ccc(Cl)cc1	i	i	nt	nt	nt	nt	nt	nt
CCn1c(Cc2ccccc2)nnc1SCC(=O)Nc1ccccc1O	nt	i	nt	nt	nt	nt	nt	nt
Oc1c(Br)cc(Br)cc1/C=N/n1c(-c2ccccc2)n[nH]c1=S	10.5	i	i	i	12.0	i	11.4	i	KCNQ2 W236L pot=i
CCCC1=NN2C(=N)/C(=C\c3cc(C)n(Cc4ccccc4)c3C)C(=O)N=C2S1	12	i	i	i	21	i	i	i	KCNQ2 W236L pot=i
CCC(C)(C)C1CCc2c(sc(NC(=O)c3ccccc3C(=O)O)c2C#N)C1 (centres undefined)	8.34	i	i	151.0%	i	i	15.6	i	KCNQ2 W236L pot=i
CCOc1ccc(CCNC(=O)CCNC(=O)c2ccccc2Cl)cc1OCC	nt	i	nt	nt	nt	nt	nt	nt
O=C(CSc1ccccc1)NCCSCc1ccccc1	nt	i	nt	nt	nt	nt	nt	nt
Oc1ccc(Br)cc1-c1n[nH]c(=S)n1Cc1ccccc1	10.9	i	nt	nt	i	28.4	26.5	i
Cc1onc(-c2c(F)cccc2Cl)c1C(O)c1ccc(F)cc1 (centres undefined)	nt	i	nt	nt	nt	nt	nt	nt
COc1ccccc1N1CCN(/N=C/c2cccc(OC)c2O)CC1	nt	i	nt	nt	nt	nt	nt	nt
CC(C)c1ccc(C(=O)NCCCN2CCOCC2)cc1	nt	i	nt	nt	nt	nt	nt	nt
CN=C(Nc1cccnc1)c1ccccc1	nt	i	nt	nt	nt	nt	nt	nt
O=C(O)/C=C/c1cnc2ccccc2c1	i	i	nt	nt	nt	nt	nt	nt
Cc1ccc(NC(=O)CN(C)C(=O)c2ccccc2OCc2c(C)noc2C)cc1	nt	i	nt	nt	nt	nt	nt	nt
CCCC1Cc2nc(Cl)c(C#N)cc2CO1 (centres undefined)	i	i	nt	nt	nt	nt	nt	nt
Cc1ccc(-n2nnnc2C(Cl)c2nnnn2-c2ccc(C)cc2)cc1	nt	i	39.0%	i	nt	nt	nt	nt
O=C(Nc1ccccc1)N1CCC(C(=O)N2CCN(c3ccccc3F)CC2)CC1	i	i	nt	nt	nt	nt	nt	nt
CCC(NC(=S)NC1CCCCC1)c1ccc(C)cc1 (centres undefined)	22	i	i	i	i	i	71	i	KCNQ2 W236L pot=i
COc1ccccc1CN(C)C(=O)c1cc(-c2cc(OC)c(OC)c(OC)c2)nc2ccccc12	nt	i	nt	nt	nt	nt	nt	nt
CCC(=O)NCC(c1cccs1)N1CCOCC1 (centres undefined)	i	i	nt	nt	nt	nt	nt	nt
On1c(-c2ccccc2)nc2ccc(Cl)cc21	nt	i	nt	nt	nt	nt	nt	nt
CSc1ccc2c(c1)N(CCC1CCCCN1C)c1ccccc1S2 (centres undefined)	i	-5.82	23.0%	i	nt	nt	nt	nt
Cc1nnc(SCC(=O)Nc2ccccc2)c2ccccc12	nt	i	nt	nt	nt	nt	nt	nt
CCCn1c2ccccc2c2cnn(CC(=O)N3CCOCC3)c(=O)c21	i	i	nt	nt	nt	nt	nt	nt
Cc1ccccc1NC(=S)NC(=O)c1cc(-c2ccccc2)nc2ccccc12	6.2	i	i	i	i	8.8	i	i
Cc1cc(C)c(C(=O)OCC(=O)Nc2cccc(S(=O)(=O)N3CCCCC3)c2)c(C)c1	i	i	nt	nt	nt	nt	nt	nt
Cc1nn2c(N3CCOCC3)cc(C(C)C)nc2c1-c1ccccc1	nt	i	nt	nt	nt	nt	nt	nt

High-throughput results (PubChem)
